Assay outcomes deposited in PubChem by several laboratories.
Sampled rows, rich in hits. Any-hit rate of the full collection: about 2.5%.
ANO1 activ = activates or potentiates the mouse TMEM16A chloride channel. AID 623877. 0.3% of 340,000 active. HEK293 TMEM16A/YFP-H148Q/I152L, iodide quench fluorescence; stronger effect = lower value. B-score at 10 µM;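 active means fluorescence-ratio B-score plate-corrected deviation score at least 3 library SD below zero, with starting fluorescence score within 5 deviations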;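 further: channel opened by trigger with iodide after compound preincubation; score built on the fluorescence ratio of max minus min over baseline; more negative score means more quench and so TMEM16A activation or potentiation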
697 NFkB inh = inhibitors of the PMA/ionomycin-induced NF-kB reporter in 697 B cells | 697 B-cell NF-kB luciferase reporter, 16 h | inhibition, % at 4 µM | 0.33% of 330,000 active; in the data active means inhibition above about 35%
KLF5 inh = inhibitors of KLF5 expression | DLD-1 KLF5 promoter-luciferase reporter, luminescence | inhibition, % at 5 µM | 0.23% of 290,000 active | AID 1700;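 active means inhibition above a per-plate limit of that plate's mean compound inhibition plus 3 SD, cut at about 60% in these data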;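 further: 0% = DMSO wells and 100% = LY294002 at 200 µM; higher means less KLF5 promoter-driven luciferase light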
TMEM16A inh = blocks the mouse calcium-activated chloride channel TMEM16A; normalized B-score (activity score, 25-100; higher = stronger inhibition) at 10 µM; HEK293 TMEM16A/YFP iodide influx fluorescence, ionomycin; 1.2% of 310,000 active; AID 588511;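 active means ratio plate-corrected score three or more library SD toward inhibition, starting fluorescence score within five deviations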;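 further: score derived from kinetic fluorescence span divided by baseline fluorescence per well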
aSyn UTR inh = 5' untranslated region of α-synuclein, MLPCN primary screen. alpha-synuclein 5'UTR reporter, inhibitor activity. inhibition, % (tested at 7.5 µM). 0.82% of 300,000 active. AID 1813; in the data active means inhibition above about 60%;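 further: H4 neuroglioblastoma cells stably carrying SNCA 5'UTR luciferase fusion; 0% = DMSO wells and 100% = positive control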
Jurkat NFkB inh = lowers PMA/ionomycin-induced NF-kB signal in Jurkat cells | PMA/ionomycin-induced NF-kB luciferase reporter, luminescence | 0.53% of 330,000 active | inhibition, % at 4 µM | AID 435003; in the data active means inhibition above about 50%
TMEM16A reconf = TMEM16A (mouse) chloride channel inhibition, re-confirmation. shares compounds with TMEM16A inh. inhibition, % at 10 µM. 39% of 2,300 active. HEK293 TMEM16A/YFP-H148Q, iodide quench fluorescence; ionomycin added to raise cell calcium;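 active means mean duplicate percent inhibition, scaled so buffer wells are 0 and the reference blocker 100, over three buffer SD above buffer mean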
HEK293 Ca mobil = alters calcium mobilization in TMEM16A HEK293 cells, counter-screen | shares compounds with TMEM16A inh | TMEM16A/YFP HEK293, Fluo4 calcium mobilization | calcium response (% of ionomycin), % at 10 µM | 2% of 2,300 active | AID 652231;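 active means duplicate-averaged calcium signal over 20% of the ionomycin maximum, relative to buffer baseline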;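 further: each well's signal is peak minus trough fluorescence divided by its pre-addition baseline; 0% = buffer wells and 100% = ionomycin wells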
YFP-HEK293 quench = acts in parental YFP-HEK293 cells lacking TMEM16A, counter-screen. YFP ratio F(max-min)/F0 at 10 µM. iodide YFP quench, ionomycin. shares compounds with TMEM16A inh. 2,300 tested, under 10 active;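 active means yellow fluorescent protein signal ratio exceeding the buffer control mean by over 5 SD of those controls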;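 further: ratio is mean of duplicate wells from kinetic YFP trace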
ClC-1 inh = selectivity of TMEM16A inhibitors: inhibition of rat ClC-1 chloride channel; CHO ClC-1-YFP, iodide influx fluorescence quench; iodide control reads 0, buffer control 100; ratio percent, % at 10 µM; 2,300 tested, under 10 active; shares compounds with TMEM16A inh;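 active means duplicate-mean ratio percent above the mean of iodide-only control wells, which defines zero, plus 5 of their SD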;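 further: higher percent means stronger block of ClC-1 iodide influx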
Target sequence (P35524 whole entry, looked up): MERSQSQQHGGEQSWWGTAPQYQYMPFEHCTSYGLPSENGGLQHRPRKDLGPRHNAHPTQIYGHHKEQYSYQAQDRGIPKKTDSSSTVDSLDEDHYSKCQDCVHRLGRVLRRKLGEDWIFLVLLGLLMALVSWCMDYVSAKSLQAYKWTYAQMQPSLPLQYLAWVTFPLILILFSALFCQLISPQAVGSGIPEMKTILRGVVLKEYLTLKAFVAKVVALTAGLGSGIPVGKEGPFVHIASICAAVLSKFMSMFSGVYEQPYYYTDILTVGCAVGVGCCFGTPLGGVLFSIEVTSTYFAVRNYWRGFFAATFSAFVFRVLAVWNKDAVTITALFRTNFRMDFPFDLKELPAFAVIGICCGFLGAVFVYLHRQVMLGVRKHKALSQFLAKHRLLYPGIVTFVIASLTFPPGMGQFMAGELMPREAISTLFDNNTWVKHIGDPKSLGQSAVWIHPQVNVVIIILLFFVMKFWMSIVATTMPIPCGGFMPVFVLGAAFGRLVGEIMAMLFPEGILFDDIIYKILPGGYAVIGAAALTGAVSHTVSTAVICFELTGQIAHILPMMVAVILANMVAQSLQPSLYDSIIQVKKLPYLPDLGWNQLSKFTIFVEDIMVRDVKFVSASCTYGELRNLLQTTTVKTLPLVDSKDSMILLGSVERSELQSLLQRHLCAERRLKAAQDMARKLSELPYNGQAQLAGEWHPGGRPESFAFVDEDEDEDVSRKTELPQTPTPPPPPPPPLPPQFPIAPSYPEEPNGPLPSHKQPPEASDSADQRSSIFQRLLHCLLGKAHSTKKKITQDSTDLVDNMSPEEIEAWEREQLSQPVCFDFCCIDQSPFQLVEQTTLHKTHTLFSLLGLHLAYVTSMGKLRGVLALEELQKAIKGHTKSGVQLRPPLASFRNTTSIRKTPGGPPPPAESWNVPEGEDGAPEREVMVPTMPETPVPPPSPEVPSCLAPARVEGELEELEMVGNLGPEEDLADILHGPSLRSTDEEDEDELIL
Starred values were filed as active, the others as inactive; i = inactive; . = no result shown.

SMILES	ANO1 activ	697 NFkB inh	KLF5 inh	TMEM16A inh	aSyn UTR inh	Jurkat NFkB inh	TMEM16A reconf	HEK293 Ca mobil	YFP-HEK293 quench	ClC-1 inh
CCN(C(=O)COC(=O)c1ccc(C=O)cc1)c1c(N)n(Cc2ccccc2)c(=O)[nH]c1=O	i	-6	.	.	.	-4	.	.	.	.
O=C(COC(=O)C1(c2ccc(F)cc2)CCCC1)Nc1ncc(C(F)(F)F)cc1Cl	i	-15	11	100*	2	15	55%*	i	-0.82	-11
O=C(Nc1scc(-c2ccc(F)cc2)c1C(=O)O)c1ccco1	i	-46	-51	i	-77	-5	.	.	.	.
COc1ccc(CCCc2nnc(SCC(=O)Nc3cccc(C)c3)o2)cc1	i	10	-10	25*	-11	-18	18%*	i	-1	-14
COc1ccc(CNC(=O)N2CCN(C(=O)c3ccccc3)CC2)cc1	i	-41	.	.	.	-11	.	.	.	.
O=C(Nc1ccc(Cc2ccncc2)cc1)c1ccc([N+](=O)[O-])o1	i	17	-22	i	-150	-5	.	.	.	.
Cc1cc(C)c(OCC(=O)Nc2ccccc2N2CCOCC2)c(C)c1	i	-18	11	100*	22	-1	37%*	i	-0.95	-13
CCN1CCN(S(=O)(=O)c2ccc(Cl)c(C(=O)Oc3ccc(CC(=O)OC)cc3)c2)CC1	i	.	.	.	.	.	.	.	.	.
CCOc1cc(CNCCSc2nnnn2C)cc(Br)c1OCc1ccccc1F	i	-20	3	i	16	4	.	.	.	.
C=CCN=c1scc(-c2ccc(F)cc2)n1/N=C/c1ccccn1	i	-202	-18	i	-39	-50	.	.	.	.
COc1ccc2cc(C[C@@H]3CC[C@@H](CO)O3)ccc2c1	i	-134	.	.	.	.	.	.	.	.
Cc1ccc(CN(C(=O)c2ccc(Cl)c([N+](=O)[O-])c2)C2CCS(=O)(=O)C2)o1 (configuration not stated)	i	11	-16	i	-18	-6	.	.	.	.
CCN(CC)S(=O)(=O)c1cccc(NC(=O)COc2ccc(Cl)cc2Br)c1	i	-31	-17	25*	12	-4	i	i	-0.98	-8
Cc1ccc(C(=O)c2cnc3ccccc3c2-c2ccccc2)cc1	i	-27	-28	100*	11	-4	i	i	-1.2	-8
CCOC(=O)c1cc(NC(=O)Nc2ccc(OC)c(OC)c2)c(C)nc1C	i	-4	7	100*	9	6	i	i	-1.2	-12
CC(=O)NCCC(Cc1ccccc1)c1ccco1 (configuration not stated)	i	7	-8	100*	-24	14	i	i	-0.87	-10
CN(C)C(CNC(=O)c1cccc(S(=O)(=O)Nc2ccc(SC(F)F)cc2)c1)c1ccccc1 (configuration not stated)	i	.	.	.	.	.	.	.	.	.
O=C(NCc1ccccc1)c1cc2nc(C3CC3)cc(C(F)(F)F)n2n1	i	-2	7	100*	15	-5	i	i	-1.2	-14
COc1ccc(CNc2oc(COc3ccc(Cl)cc3)nc2C#N)cc1	i	-7	2	i	10	1	.	.	.	.
Cc1cc(F)ccc1NC(=O)C1CCN(C(=O)Nc2ccccc2)CC1	i	-8	.	i	-8	-2	.	.	.	.
